The values below come from the supplement of paper PMC10849652.

Of roughly 7,900 targets only a part is listed; those with a hit were picked by preference. About 0.6% of all pairs of compound and target were hits. A number with no mark means an inactive call.

Holding throughout (test): log2 fold change, soluble protein after heating vs DMSO (PISA); higher = thermal stabilisation; K562 cells, 10 uM, 30 min; active = over 0.2 and 3.5 SD of the protein, either way, in both replicates (recomputed)
Compound in experiment [1]: CC1=C(C=C(C=C1)NC(=O)C2=CC(=CC=C2)C(C)(C)C#N)NC3=CC4=C(C=C3)N=CN(C4=O)C
Summed up: (§1)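 K562 cells at 2×10^6 cells/mL were treated for 30 min with 10 μM compound, and aliquots were heated for 3 min over 48°C-58°C before pooling. Extraction used PBS with 0.5% NP-40 at 4°C, and soluble protein was the supernatant after 21,000xg for 90 min, measured by TMTpro 16plex LC-MS/MS with channel sums equalised. Thermal stability values, relative to control samples and from duplicates, are log2 fold changes.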

Compound in experiment [2]: CC1=C(C=C(C=C1)NC(=O)C2=CC(=CC=C2)N(C)C)NC(=O)C3=CC=C(C=C3)O
Summed up:
as §1

Compound in experiment [3]: CC1=CC=C(C=C1)SC2=C3C=C(SC3=CN=C2)C(=O)N
Summed up:
as §1

Compound in experiment [4]: CC1=NC(=CC=C1)C2=C(N=C(N2)C(C)(C)C)C3=CC4=NC=CN=C4C=C3
Summed up:
as §1

Compound in the next experiment: CCCCN(Cc1ccc(C(=O)NO)cc1)C(=O)Nc1ccccc1 [Nexturastat A]
Summed up: as §1

Compound in another experiment: CCCS(=O)(=O)Nc1ccc(F)c(C(=O)c2c[nH]c3ncc(-c4ccc(Cl)cc4)cc23)c1F [vemurafenib]
Summed up:
as §1

Compound in experiment [5]: CCCS(=O)(=O)Nc1ccc(F)c(C(=O)c2c[nH]c3ncc(Cl)cc23)c1F
Summed up:
as §1

Compound in experiment [6]: CCCc1cc(C)[nH]c(=O)c1CNC(=O)c1cc(-c2ccnc(N3CCN(C)CC3)c2)cc2c1cnn2C(C)C
Summed up:
as §1

Compound in a further experiment: CCN(CC)Cc1ccc2cc(COC(=O)Nc3ccc(C(=O)NO)cc3)ccc2c1 [givinostat]
Summed up:
as §1

Compound in another experiment: CCN(CCCOc1ccc2c(Nc3cc(CC(=O)Nc4cccc(F)c4)[nH]n3)ncnc2c1)CCOP(=O)(O)O [barasertib]
Summed up: as §1

Compound in experiment [7]: CC[C@@H]1C(=O)N(C)c2cnc(Nc3ccc(C(=O)NC4CCN(C)CC4)cc3OC)nc2N1C1CCCC1
Summed up: as §1

Compound in another experiment: CC[C@@H]1C(=O)N(C)c2cnc(Nc3ccc(C(=O)N[C@H]4CC[C@H](N5CCN(CC6CC6)CC5)CC4)cc3OC)nc2N1C(C)C [volasertib]
Summed up: as §1

Compound in experiment [8]: CC[C@H](C)N1C=C(C2=C(C=C(C=C21)C3=CN=C(C=C3)N4CCNCC4)C(=O)NCC5=C(C=C(NC5=O)C)C)C
Summed up:
as §1

Compound in a further experiment: CC[C@H](C)[C@@H](C(=O)N[C@@H]([C@@H](C)O)C(=O)N[C@@H](CC(C)C)C(=O)[C@]1(CO1)C)NC(=O)[C@H]([C@@H](C)CC)N(C)C(=O)C [epoxomicin]
Summed up: as §1

Compound in experiment [9]: CCn1c(C(=O)N(C2CC2)C2CC2)cc2c3c(ncn3C)c(Nc3cc(C)n(C)n3)nc21
Summed up: as §1

Compound in experiment [10]: CCn1cc(-c2ccnc3[nH]c(-c4cccc(CN(C)C)c4)cc23)c(-c2ccc(NC(=O)N(C)C)cc2)n1
Summed up:
as §1

Compound in experiment [11]: CN(C)CC(=O)Nc1ccc2[nH]c(=O)c3ccccc3c2c1
Summed up:
as §1

Compound in another experiment: CN(CCOC1=CC=C(C=C1)C[C@H]2C(=O)NC(=O)S2)C3=CC=CC=N3 (racemic) [rosiglitazone]
Summed up:
as §1

Compound in experiment [12]: CN1C2=C(C3=C1C(=O)N(N=C3)CC4=CC(=CC=C4)N)SC(=C2)S(=O)C
Summed up: as §1

Compound in experiment [13]: CN1CCC(CNc2ccc3ncc(-c4cccc(OC(F)(F)F)c4)n3n2)CC1
Summed up:
as §1

Sequence of UniProt P19338 (P19338 whole entry, looked up): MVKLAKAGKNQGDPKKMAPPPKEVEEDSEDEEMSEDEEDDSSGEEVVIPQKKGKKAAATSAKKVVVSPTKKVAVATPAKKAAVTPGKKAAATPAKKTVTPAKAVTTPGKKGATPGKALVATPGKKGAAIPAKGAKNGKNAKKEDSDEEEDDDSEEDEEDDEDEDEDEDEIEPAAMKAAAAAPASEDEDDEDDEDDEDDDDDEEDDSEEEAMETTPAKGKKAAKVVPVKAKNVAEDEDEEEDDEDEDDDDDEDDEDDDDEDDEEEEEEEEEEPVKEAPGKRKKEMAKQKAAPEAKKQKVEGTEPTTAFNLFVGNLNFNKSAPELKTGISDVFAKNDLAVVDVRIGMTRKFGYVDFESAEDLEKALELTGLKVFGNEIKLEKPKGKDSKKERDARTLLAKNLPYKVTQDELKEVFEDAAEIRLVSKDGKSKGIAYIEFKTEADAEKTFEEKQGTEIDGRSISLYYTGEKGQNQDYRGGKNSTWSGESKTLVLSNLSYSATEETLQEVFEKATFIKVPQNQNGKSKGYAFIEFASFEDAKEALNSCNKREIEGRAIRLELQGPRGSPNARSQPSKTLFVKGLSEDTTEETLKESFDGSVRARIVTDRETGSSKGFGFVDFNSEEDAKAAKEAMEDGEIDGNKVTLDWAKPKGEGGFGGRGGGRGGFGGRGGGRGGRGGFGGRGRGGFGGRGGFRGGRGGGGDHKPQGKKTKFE
Sequence of UniProt P46934 (P46934 whole entry, looked up): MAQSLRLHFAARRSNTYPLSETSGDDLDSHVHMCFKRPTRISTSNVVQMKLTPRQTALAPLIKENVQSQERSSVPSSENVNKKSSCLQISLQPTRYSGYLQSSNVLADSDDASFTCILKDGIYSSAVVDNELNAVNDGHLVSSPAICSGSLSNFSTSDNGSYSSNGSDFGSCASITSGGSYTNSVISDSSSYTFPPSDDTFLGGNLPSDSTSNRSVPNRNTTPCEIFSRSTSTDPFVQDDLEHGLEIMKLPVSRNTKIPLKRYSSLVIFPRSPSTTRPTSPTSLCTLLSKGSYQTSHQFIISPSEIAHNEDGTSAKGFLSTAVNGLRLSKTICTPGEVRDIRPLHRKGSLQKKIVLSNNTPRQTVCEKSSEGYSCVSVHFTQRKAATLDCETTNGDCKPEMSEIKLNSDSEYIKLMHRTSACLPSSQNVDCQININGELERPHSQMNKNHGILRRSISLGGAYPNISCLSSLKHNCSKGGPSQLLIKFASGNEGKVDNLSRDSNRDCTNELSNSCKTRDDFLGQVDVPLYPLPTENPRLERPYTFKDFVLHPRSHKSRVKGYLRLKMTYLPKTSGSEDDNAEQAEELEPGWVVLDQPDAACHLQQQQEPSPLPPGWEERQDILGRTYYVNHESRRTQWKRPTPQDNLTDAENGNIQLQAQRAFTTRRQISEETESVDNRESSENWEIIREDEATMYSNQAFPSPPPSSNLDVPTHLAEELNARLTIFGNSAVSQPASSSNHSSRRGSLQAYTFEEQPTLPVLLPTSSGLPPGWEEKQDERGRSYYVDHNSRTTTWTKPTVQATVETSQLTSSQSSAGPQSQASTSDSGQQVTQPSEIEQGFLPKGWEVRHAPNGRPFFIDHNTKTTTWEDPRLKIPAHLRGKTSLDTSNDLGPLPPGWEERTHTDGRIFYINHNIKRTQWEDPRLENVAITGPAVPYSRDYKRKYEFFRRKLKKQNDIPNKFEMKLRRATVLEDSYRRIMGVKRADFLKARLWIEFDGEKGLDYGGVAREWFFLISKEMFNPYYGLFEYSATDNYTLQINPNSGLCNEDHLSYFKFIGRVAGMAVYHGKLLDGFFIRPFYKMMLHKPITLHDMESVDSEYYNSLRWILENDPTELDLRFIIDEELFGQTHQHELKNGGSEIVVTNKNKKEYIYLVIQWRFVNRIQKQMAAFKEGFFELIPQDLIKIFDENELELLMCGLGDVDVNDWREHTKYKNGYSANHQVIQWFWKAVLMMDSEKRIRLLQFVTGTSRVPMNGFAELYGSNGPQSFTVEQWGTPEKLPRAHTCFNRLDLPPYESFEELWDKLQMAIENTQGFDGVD
Sequence of UniProt P35580 (P35580 whole entry, looked up): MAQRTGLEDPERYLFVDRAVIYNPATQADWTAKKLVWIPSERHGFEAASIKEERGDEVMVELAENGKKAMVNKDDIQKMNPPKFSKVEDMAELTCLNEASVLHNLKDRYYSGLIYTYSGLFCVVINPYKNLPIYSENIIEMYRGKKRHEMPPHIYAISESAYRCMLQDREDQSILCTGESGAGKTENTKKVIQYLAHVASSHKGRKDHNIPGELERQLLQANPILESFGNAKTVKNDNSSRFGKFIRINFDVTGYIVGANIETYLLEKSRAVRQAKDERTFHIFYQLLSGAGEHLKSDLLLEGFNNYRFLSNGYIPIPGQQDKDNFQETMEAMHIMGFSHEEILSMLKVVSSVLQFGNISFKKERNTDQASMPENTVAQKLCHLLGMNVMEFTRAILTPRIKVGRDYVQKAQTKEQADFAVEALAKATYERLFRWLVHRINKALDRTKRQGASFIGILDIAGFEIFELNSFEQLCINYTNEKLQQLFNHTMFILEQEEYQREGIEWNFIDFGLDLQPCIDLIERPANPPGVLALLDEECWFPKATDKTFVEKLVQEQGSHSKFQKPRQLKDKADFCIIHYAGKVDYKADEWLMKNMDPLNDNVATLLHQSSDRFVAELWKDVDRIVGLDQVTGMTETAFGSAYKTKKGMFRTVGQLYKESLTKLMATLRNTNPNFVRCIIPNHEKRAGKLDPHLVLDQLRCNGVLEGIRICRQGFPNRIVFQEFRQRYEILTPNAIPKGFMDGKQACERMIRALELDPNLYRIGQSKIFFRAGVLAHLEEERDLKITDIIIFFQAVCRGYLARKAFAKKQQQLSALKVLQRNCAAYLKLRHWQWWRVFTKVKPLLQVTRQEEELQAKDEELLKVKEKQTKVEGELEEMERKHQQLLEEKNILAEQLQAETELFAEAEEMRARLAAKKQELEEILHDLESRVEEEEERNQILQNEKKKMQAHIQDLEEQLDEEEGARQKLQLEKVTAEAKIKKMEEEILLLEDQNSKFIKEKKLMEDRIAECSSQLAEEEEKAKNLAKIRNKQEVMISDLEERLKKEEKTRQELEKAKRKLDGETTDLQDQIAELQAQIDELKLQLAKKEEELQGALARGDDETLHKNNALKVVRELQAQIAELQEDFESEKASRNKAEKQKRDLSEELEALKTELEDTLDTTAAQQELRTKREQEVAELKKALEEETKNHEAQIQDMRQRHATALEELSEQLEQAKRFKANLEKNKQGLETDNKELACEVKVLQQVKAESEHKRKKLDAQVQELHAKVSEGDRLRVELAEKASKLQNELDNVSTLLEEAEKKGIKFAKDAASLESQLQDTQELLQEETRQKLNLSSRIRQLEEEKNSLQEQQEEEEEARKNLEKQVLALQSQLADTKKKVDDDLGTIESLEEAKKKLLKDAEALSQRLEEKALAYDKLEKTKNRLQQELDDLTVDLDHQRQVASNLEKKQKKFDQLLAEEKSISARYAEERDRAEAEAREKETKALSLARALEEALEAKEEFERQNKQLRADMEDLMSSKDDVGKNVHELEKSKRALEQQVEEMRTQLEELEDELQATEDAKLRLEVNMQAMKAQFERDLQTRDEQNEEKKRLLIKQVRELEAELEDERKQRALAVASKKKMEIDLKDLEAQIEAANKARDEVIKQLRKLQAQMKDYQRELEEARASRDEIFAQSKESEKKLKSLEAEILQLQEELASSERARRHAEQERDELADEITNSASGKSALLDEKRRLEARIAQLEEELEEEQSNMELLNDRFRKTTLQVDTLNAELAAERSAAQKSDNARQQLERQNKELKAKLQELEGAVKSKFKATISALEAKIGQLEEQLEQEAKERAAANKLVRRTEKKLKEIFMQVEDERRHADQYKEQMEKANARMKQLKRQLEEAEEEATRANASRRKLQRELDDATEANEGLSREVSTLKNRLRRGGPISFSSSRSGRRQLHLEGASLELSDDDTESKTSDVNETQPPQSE

For the target NCL (UniProt P19338), the log2 fold change is -0.017 in experiment [1]; -0.056 in experiment [2]; -0.077 in experiment [3]; -0.126 in [4]; 0.275 in the experiment with Nexturastat A; -0.139 in the experiment with vemurafenib. Besides, the log2 fold change in experiment [5] was -0.036; in experiment [6], 0.145; with givinostat, 0.085; with barasertib it was -0.101; in [7], 0.167; in the experiment with volasertib, 0.173. Besides, the log2 fold change in [8] was -0.011; with epoxomicin it was -0.427; in [9] it was 0.022; in experiment [10], 0.336; in [11] it was -0.06; with rosiglitazone it was -0.194. Also, the log2 fold change was 0.393 in experiment [12] and 0.293 in experiment [13].
As for MYH10 isoform 3 (UniProt P35580), the log2 fold change was 0.009 in experiment [1]; -0.033 in experiment [2]; 0.019 in experiment [3]; 0.07 in experiment [4]; -0.05 with Nexturastat A; 0.028 with vemurafenib. Moreover, the log2 fold change was 0.05 in [5]; 0 in experiment [6]; -0.003 with givinostat; 0.038 in the experiment with barasertib; -0.082 in experiment [7]; -0.216 (active) in the experiment with volasertib. Moreover, the log2 fold change in [8] is 0.026; in the experiment with epoxomicin, 0.094; in [9], -0.025; in experiment [10] it was -0.036; in experiment [11], 0.024; with rosiglitazone, 0.022. Further, the log2 fold change in experiment [12] was -0.064; in experiment [13] it was -0.077.
In the case of NEDD4 isoform 4 (UniProt P46934), the log2 fold change in experiment [1] is -0.069; in experiment [2], -0.011; in experiment [3], -0.025; in experiment [4], 0.047; with Nexturastat A it was -0.04; with vemurafenib, 0.029. For the same target, the log2 fold change in experiment [5] was 0.026; in experiment [6], 0.026; with givinostat, 0.018; with barasertib, 0.009; in [7], -0.102; with volasertib it was -0.521 (active). In addition, the log2 fold change is 0.008 in experiment [8]; 0.008 in the experiment with epoxomicin; 0 in experiment [9]; -0.031 in experiment [10]; 0.015 in [11]; 0.065 with rosiglitazone. Also, the log2 fold change was -0.01 in experiment [12] and 0.049 in experiment [13].
On to NUMA1 (UniProt Q14980), for which the log2 fold change in experiment [1] is 0.03; in experiment [2], -0.029; in experiment [3] it was -0.009; in experiment [4], -0.073; in the experiment with Nexturastat A it was 0.262; in the experiment with vemurafenib, 0.02. For the same target, the log2 fold change in experiment [5] is 0.005; in experiment [6] it was 0.132; with givinostat, 0.092; with barasertib it was 0.005; in experiment [7], 0.065; with volasertib, 0.034. Besides, the log2 fold change in [8] was 0.039; with epoxomicin it was -0.044; in experiment [9], -0.031; in experiment [10], 0.068; in [11], 0.003; with rosiglitazone, -0.035. For the same target, the log2 fold change was 0.115 in [12] and -0.191 in experiment [13].
